Results on 40 compounds are retold here after the supplement of paper PMC9023506.

Counter-ions that a name gives are not always drawn.

This assay concerns Danio rerio larvae (5 dpf). Briefly: habituation to 1-s acoustic pulses, difference vs DMSO (percentage points (treated minus DMSO)); higher = more of the behaviour than the DMSO vehicle control. The conditions noted are these: 10 µM; exposure time: 3 h pre-incubation + 3 h imaging. The procedure: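 5-dpf wild-type zebrafish larvae were imaged in 96-well plates. They were treated with 190 Tocris FDA-approved drugs at 10 µM (1 µl/ml DMSO) for 3 h before and 3 h during imaging at 28.5 °C, 48 larvae per drug. Automated image analysis gave % time moving and optomotor responses. Values are drug group mean minus DMSO vehicle mean (n=844), in percentage points, for 10 behaviours.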
With `C=C1[C@H](CO)[C@@H](O)C[C@@H]1n1cnc2c(=O)[nH]c(N)nc21` [Entecavir], the “habituation to 1-s acoustic pulses” value turned out to be 3.17.
The value for `CCN(Cc1ccncc1)C(=O)C(CO)c1ccccc1` (stereo not given) [Tropicamide] was -1.73; that for `CN1CCC[C@@H]1Cc1c[nH]c2ccc(CCS(=O)(=O)c3ccccc3)cc12` [Eletriptan hydrobromide] was 10.1.
As to `CC(C)CN(C[C@@H](O)[C@H](Cc1ccccc1)NC(=O)O[C@H]1CO[C@H]2OCC[C@H]21)S(=O)(=O)c1ccc(N)cc1` [Darunavir], the “habituation to 1-s acoustic pulses” value is -1.13.
As for `CCC(C)(C)C(=O)O[C@H]1C[C@@H](C)C=C2C=C[C@H](C)[C@H](CC[C@@H]3C[C@@H](O)CC(=O)O3)[C@H]21` [Simvastatin], the “habituation to 1-s acoustic pulses” value is -1.13.
In the case of `C=CC(=O)N1CCC[C@@H](n2nc(-c3ccc(Oc4ccccc4)cc3)c3c(N)ncnc32)C1` [Ibrutinib], the “habituation to 1-s acoustic pulses” value was -7.68.
For `N[C@@H]1[C@H]2CN(c3nc4c(cc3F)c(=O)c(C(=O)O)cn4-c3ccc(F)cc3F)C[C@@H]12` [Trovafloxacin mesylate], the “habituation to 1-s acoustic pulses” value is -3.6.
For `CCOC(=O)C1=C(COCCN)NC(C)=C(C(=O)OC)C1c1ccccc1Cl` (stereo not given) [Amlodipine besylate], the “habituation to 1-s acoustic pulses” value was -2.17.
The value for `CC1CNc2c(cccc2S(=O)(=O)N[C@@H](CCCNC(=N)N)C(=O)N2CC[C@@H](C)C[C@@H]2C(=O)O)C1` (stereo not given in full) [Argatroban] was -0.436; that for `CCOc1ccccc1OCCN[C@H](C)Cc1ccc(OC)c(S(N)(=O)=O)c1` [Tamsulosin hydrochloride] was -0.195.
The result for `NS(=O)(=O)c1cc(C(=O)O)c(NCc2ccco2)cc1Cl` [Furosemide] reads 1.08.
In the case of `NC(=O)N1c2ccccc2C=Cc2ccccc21` [Carbamazepine], the “habituation to 1-s acoustic pulses” value worked out at 2.65.
Turning to `C[C@]12CC[C@@H]3c4ccc(O)cc4C[C@@H](CCCCCCCCC[S+]([O-])CCCC(F)(F)C(F)(F)F)[C@H]3[C@@H]1CC[C@@H]2O` (stereo not given in full), the “habituation to 1-s acoustic pulses” value is -2.82.
For the compound `CCOC(=O)N1CCC(=C2c3ccc(Cl)cc3CCc3cccnc32)CC1` [Loratidine], the “habituation to 1-s acoustic pulses” value is -7.1.
Take `O=C(c1ccc(OCCN2CCCCC2)cc1)c1c(-c2ccc(O)cc2)sc2cc(O)ccc12` [Raloxifene hydrochloride]: the “habituation to 1-s acoustic pulses” value was 1.64.
Consider `CCc1ccc(CCOc2ccc(CC3SC(=O)NC3=O)cc2)nc1` (stereo not given) [Pioglitazone hydrochloride], for which the “habituation to 1-s acoustic pulses” value was 0.476.
With `CC(C)c1nc(N(C)S(C)(=O)=O)nc(-c2ccc(F)cc2)c1/C=C/[C@@H](O)C[C@@H](O)CC(=O)O` [Rosuvastatin calcium], the “habituation to 1-s acoustic pulses” value was 0.315.
The result for `CC(C)[C@H]1CC[C@H](C(=O)N[C@H](Cc2ccccc2)C(=O)O)CC1` [Nateglinide] reads 0.774; that for `CC(C)(C(=O)c1cccnc1)c1cccnc1` [Metyrapone], -0.218; that for `CCCCc1nc(Cl)c(CO)n1Cc1ccc(-c2ccccc2-c2nnn[nH]2)cc1` [Losartan potassium], 0.91.
Regarding `Cc1nnc(C(C)C)n1C1C[C@H]2CC[C@@H](C1)N2CC[C@H](NC(=O)C1CCC(F)(F)CC1)c1ccccc1` (stereo in doubt) [Maraviroc], the “habituation to 1-s acoustic pulses” value stood at 2.48.
For the compound `CC1=Nc2ccc(Cl)cc2S(=O)(=O)N1` [Diazoxide], the “habituation to 1-s acoustic pulses” value was 9.12.
As to `Cc1cc2c(s1)Nc1ccccc1N=C2N1CCN(C)CC1` [Olanzapine], the “habituation to 1-s acoustic pulses” value came to 0.145.
The value for `CN1CC[C@@H](NC(=O)Nc2ccc(C#N)cc2)C[C@@H]1c1nc2ccccc2[nH]1` was -0.957.
Turning to `CN1CC(=O)N2[C@H](c3ccc4c(c3)OCO4)c3[nH]c4ccccc4c3C[C@@H]2C1=O` [Tadalafil], the “habituation to 1-s acoustic pulses” value was -1.05.
The value for `Cc1c(-c2ccc(O)cc2)n(Cc2ccc(OCCN3CCCCCC3)cc2)c2ccc(O)cc12` [Bazedoxifene acetate] was 0.273; that for `O=C(O[C@@H]1C[C@@H]2C[C@H]3C[C@H](C1)N2CC3=O)c1c[nH]c2ccccc12` [Dolasetron mesylate] was 2.06; that for `CC(c1cc2ccccc2s1)N(O)C(N)=O` (stereo not given) [Zileuton] was 7.12.
The result for `N#C[C@@H]1C[C@@H]2C[C@@H]2N1C(=O)[C@@H](N)C12CC3CC(CC(O)(C3)C1)C2` [Saxagliptin hydrochloride] reads 1.97.
The value for `Nc1ccn([C@@H]2O[C@H](CO)[C@@H](O)C2(F)F)c(=O)n1` [Gemcitabine hydrochloride] was -2.82; that for `COc1ccccc1Oc1c(NS(=O)(=O)c2ccc(C(C)(C)C)cc2)nc(-c2ncccn2)nc1OCCO` [Bosentan] was 4.23; that for `COc1ccc(-c2ccc3cc(C(=O)O)ccc3c2)cc1C12CC3CC(CC(C3)C1)C2` [Adapalene] was 2.52.
For `CN1CCN(CCCN2c3ccccc3Sc3ccc(Cl)cc32)CC1` [Prochlorperazine dimaleate], the “habituation to 1-s acoustic pulses” value is -7.34.
`O=C(O)C[C@H](O)C[C@H](O)/C=C/c1c(C2CC2)nc2ccccc2c1-c1ccc(F)cc1` [Pitavastatin calcium]: the “habituation to 1-s acoustic pulses” value is -6.74.
As to `CC(=O)Oc1ccccc1C(=O)O` [Aspirin], the “habituation to 1-s acoustic pulses” value is -5.13.
The result for `CC[C@H](C)C(=O)O[C@H]1C[C@@H](C)C=C2C=C[C@H](C)[C@H](CC[C@@H]3C[C@@H](O)CC(=O)O3)[C@H]21` [Lovastatin] reads -1.04; that for `C[C@H](Cc1cc2c(c(C(N)=O)c1)N(CCCO)CC2)NCCOc1ccccc1OCC(F)(F)F` [Silodosin], 7.97.
`CN(C)C(=N)NC(=N)N` [Metformin hydrochloride]: the “habituation to 1-s acoustic pulses” value was 0.867.
The result for `C[C@H]1O[C@H](O[C@H]2[C@H](O)[C@@H](O)[C@@H](O[C@H]3[C@H](O)[C@@H](O)C(O)O[C@@H]3CO)O[C@@H]2CO)[C@H](O)[C@@H](O)[C@@H]1N[C@H]1C=C(CO)[C@@H](O)[C@H](O)[C@H]1O` (stereo not given in full) [Acarbose] reads 3.26; that for `COCCc1ccc(OCC(O)CNC(C)C)cc1` (stereo not given) [Metoprolol tartrate], -3.95.
